An excerpt weighted towards active compounds, which were near 4.6% of everything screened.
D1 antagonist: antagonists of human D1 dopamine receptor; 3.2% of 360,000 active; activity change, negative = inhibition, % at 10 µM; P21728; HEK293 TREx D1 cells, calcium flux, dopamine EC80; hits give low values; in the data active = activity change below about -30%; note: % is set by controls: 0 for no effect and ±100 for the full control effect
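Kinetic fluorescence of a calcium dye serves as the read-out. D1-expressing Hek293 Trex cells, induced overnight at 30 C, are exposed to compound for 180 s before an EC80 dopamine addition, then read 180 s further.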
TRHR PAM: allosteric enhancers of human TRH receptor; P34981; TRHR cells, fluo-8 calcium fluorescence, EC20 TRH enhancement; enhancement, % at 2 µM; 0.66% of 360,000 active; in the data active = enhancement above about 30%; note: 0% is about no effect
Target sequence (P34981 whole entry, looked up): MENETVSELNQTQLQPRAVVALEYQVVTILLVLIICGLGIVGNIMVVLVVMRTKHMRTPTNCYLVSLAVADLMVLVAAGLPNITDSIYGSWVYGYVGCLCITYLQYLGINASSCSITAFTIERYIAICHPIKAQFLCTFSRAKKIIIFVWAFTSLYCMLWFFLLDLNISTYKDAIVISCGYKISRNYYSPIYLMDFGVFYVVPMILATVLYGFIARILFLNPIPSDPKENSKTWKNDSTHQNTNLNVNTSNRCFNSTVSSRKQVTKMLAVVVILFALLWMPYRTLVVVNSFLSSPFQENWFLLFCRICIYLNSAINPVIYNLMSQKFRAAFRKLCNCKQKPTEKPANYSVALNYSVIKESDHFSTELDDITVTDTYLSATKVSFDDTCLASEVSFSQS
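TRHR-expressing cells loaded with fluo-8 calcium dye were read kinetically (ex 480/em 530) during compound addition, then stimulated with an EC20 of TRH (10 nM final). Enhancement of the Gq-mediated intracellular calcium response was scored.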
TRHR ag: TRH receptor (human) agonism; P34981; TRHR cells, calcium flux fluo-8, FDSS agonist mode; activation, % at 2 µM; 0.18% of 360,000 active; note: 0% is about no effect
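TRHR-expressing cells, plated overnight in medium with 10% serum, were loaded with fluo-8 calcium dye at room temperature. After a 10 s baseline, library compound was pin-added and calcium release was recorded kinetically (ex 480/em 530) as agonist response.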
D1 agonist: human D1 receptor agonism; HEK293 T-REx D1 cells, calcium flux, agonist mode; activation, % at 2 µM; 1% of 360,000 active; AID 504660; note: 0% is about no effect
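Tetracycline-induced HEK293 TREx D1 cells, force-coupled to calcium signalling, were dye-loaded with a no-wash calcium kit. Compound was pin-added after a 10 s baseline. Fluorescence was read kinetically at 1 cycle/s for 180 s, with calcium rises flagged as agonism.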
D1 potentiator: potentiators of human D1 dopamine receptor. HEK293 TREx D1 cells, calcium flux, dopamine EC20 potentiation. potentiation, % at 10 µM. 0.036% of 360,000 active. AID 504651; in the data active = potentiation above about 30%; note: 0% is about no effect
Epigenetic reg: epigenetic control regulation, reporter derepression; murine LDR cells, GFP reporter derepression, 30 h; Potency, µM (doses to about 53.9 µM), for the others: at the highest dose GFP activation, hits mostly activators; 0.2% of 280,000 active; AID 1865; active = well fitted activation curve with a large enough effect; note: potency is the fitted concentration of half-maximal effect; % of control where 0% means no effect; nearly all actives have a fitted effect of over 60% in size
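Murine LDR cells carrying a silenced, genomically integrated CMV-driven GFP reporter were exposed to compound for 30 hours at 37 C. After PBS washes, GFP-positive cells (20–120 um objects) were counted by laser-scanning microplate cytometry.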
* hit, by the source's call; ? = inconclusive; / = no result shown. Cut-off read from the data, not from the text of the source, unless noted: active = activation above about 30%; inactive = the rest.

SMILES	D1 antagonist	TRHR PAM	TRHR ag	D1 agonist	D1 potentiator	Epigenetic reg
COc1ccc(C)cc1NC(=O)NC(C)c1c(-n2cccc2)sc(C)c1C (centres undefined)	10	10	0	0	-4	1%
COc1ccccc1C1CC(c2ccc(NS(C)(=O)=O)cc2)=NN1S(=O)(=O)c1ccccc1 (centres undefined)	4	3	0	5	0	/
Cc1cc(C=C2C(=O)c3ccccc3C2=O)c(C)n1-c1cccc(C(=O)O)c1	-4	4	9	8	-2	0%
Cc1cccc(OCC(=O)N2CCC(c3nc4ccccc4o3)CC2)c1C	-11	5	0	-1	1	-2%
COc1ccccc1CCNC(=O)Cc1c(C)c2c(O)cc(C)cc2oc1=O	-6	-1	0	1	-2	-2%
CCN(CCCNC(=O)CN1N=C(c2ccccc2)CCC1=O)c1cccc(C)c1	13	5	-1	-4	-1	0%
O=[N+]([O-])c1ccc(-c2ccc(/C=N/Nc3nc(NCc4ccccc4)nc(N4CCOCC4)n3)o2)cc1	-12	-1	21	74*	2	9%
COC(=O)Cc1c(C)c2ccc(OCC(=O)N3CCOCC3)cc2oc1=O	-32*	-4	1	1	-1	-1%
CC(C)(C)c1ccc(OCCC(=O)OCC(=O)NC2CCCCC2)cc1	-44*	-3	0	4	-2	/
COCCn1c(Cc2ccccc2)nnc1SCC(=O)N1CCCC1=O	8	2	1	2	0	/
COc1ccccc1NS(=O)(=O)c1cccc(C(=O)N/N=C/c2c(CO)cnc(C)c2O)c1	-30*	-3	16	13	-7	/
Nc1c(C(=O)c2ccccc2)sc2nsc(SCCN3CCCC3)c12	-34*	-8	54*	167*	-4	?
Cc1cc(-c2ccc(C)c(S(=O)(=O)NCCc3ccco3)c2)on1	-34*	1	0	2	-2	/
O=C(/C=C/c1ccc(N2CCC(c3ccccc3)=N2)cc1)c1ccccc1	-28	-3	57*	138*	-12	16%
Cc1cccc(C)c1OCC(=O)NCC1(N(C)C)CCCCC1	-20	-2	2	1	0	-2%
Cc1cccc(C(=O)Nc2cccc(OCc3cc(=O)n4c(C)csc4n3)c2)c1	9	-2	0	2	-1	?
O=C(CCNC(=O)Cn1ccc2ccccc2c1=O)NCCCN1CCOCC1	16	-10	-1	1	4	0%
COc1ccc(C)cc1NC(=O)CSc1ncc2c(n1)-c1ccc(Cl)cc1N(Cc1ccccc1)S2(=O)=O	-1	2	0	3	3	-1%
COc1ccc(NC(=O)Nc2cccc(OC)c2)cc1	/	/	/	/	/	-2%
CC(=O)CSc1nnc2cc(C)c3cc(C)cc(C)c3n12	7	9	0	-2	2	-3%
COCCCNCCCCOc1ccccc1-c1ccccc1	-37*	4	0	15	-8	-2%
CC(C)c1ccc(C(=O)NNC(=O)C2C3CCC(C3)C2C(=O)O)cc1 (centres undefined)	-75*	-1	-1	0	-4	/
O=C(c1ccc(S(=O)(=O)Nc2ccccc2)cc1)N1CCCC(C(F)(F)F)C1 (centres undefined)	-5	0	6	51*	-13	/
COc1cc(/C=C2\SC(=Nc3ccccc3)NC2=O)cc(Cl)c1O	5	20	150*	157*	-2	/
Cc1cc(=O)oc(C)c1C(=O)NCCc1ccccc1	-32*	19	-1	3	-2	2%
